# Results from article PMC7862700, “An all-to-all approach to the identification of sequence-specific readers for epigenetic DNA modifications on cytosine”.
# Tests used:
# Experiment in all cases: DAPPL (digital affinity profiling via proximity ligation, sequencing); 10 mM Tris-HCl pH 7.5, 50 mM NaCl, 1 mM DTT, 4% glycerol, room temperature, 30 min; GST-TFs on glutathione beads, 16-mer random dsDNA library, 0.1% formaldehyde crosslink after washing; high values mean tight binding
# Settings in all cases: protein: recombinant; tags: N-terminal GST; dsDNA, one strand shown
# [1] = biological target: T1, FEV (Homo sapiens, UniProt Q99581 1-238)
# T1 sequence: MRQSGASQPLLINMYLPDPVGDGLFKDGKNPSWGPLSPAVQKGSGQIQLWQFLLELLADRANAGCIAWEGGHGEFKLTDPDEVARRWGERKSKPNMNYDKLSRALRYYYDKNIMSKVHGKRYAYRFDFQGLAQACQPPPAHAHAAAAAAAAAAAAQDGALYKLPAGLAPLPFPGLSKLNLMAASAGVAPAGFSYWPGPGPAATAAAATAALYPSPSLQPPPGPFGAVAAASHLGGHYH
# Method in brief: (§1)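 GST fusions of human transcription factors were expressed in yeast and captured with glutathione beads. Once given DNA barcodes and pooled alongside a tag-only sample, they were incubated for 30 min at room temperature with 200 nmole of a random double-stranded 16-mer DNA library in Tris/NaCl/DTT/glycerol buffer, then washed, crosslinked (0.1% formaldehyde), proximity-ligated, PCR-amplified and sequenced on an Illumina NextSeq500. The binding signal of each hexamer is its read frequency for a factor divided by its frequency for the tag-only sample.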
# [2] = biological target: ETV5 (Homo sapiens, UniProt P41161 1-510)
# Chain of ETV5 (P41161 whole entry): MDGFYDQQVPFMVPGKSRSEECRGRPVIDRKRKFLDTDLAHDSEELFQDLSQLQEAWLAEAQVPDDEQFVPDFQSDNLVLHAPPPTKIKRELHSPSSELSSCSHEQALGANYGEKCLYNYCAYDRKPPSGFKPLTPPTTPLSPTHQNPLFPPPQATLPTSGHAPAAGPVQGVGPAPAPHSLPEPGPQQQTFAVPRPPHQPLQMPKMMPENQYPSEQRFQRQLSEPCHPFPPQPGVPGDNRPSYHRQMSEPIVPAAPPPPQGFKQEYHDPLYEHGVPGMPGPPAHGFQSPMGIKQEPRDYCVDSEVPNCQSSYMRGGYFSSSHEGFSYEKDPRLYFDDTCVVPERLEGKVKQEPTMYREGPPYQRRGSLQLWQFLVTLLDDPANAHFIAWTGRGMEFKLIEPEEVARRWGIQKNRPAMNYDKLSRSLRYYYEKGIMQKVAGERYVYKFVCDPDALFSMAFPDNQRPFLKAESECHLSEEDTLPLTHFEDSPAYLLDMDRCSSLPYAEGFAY
# Method in brief: as §1
# [3] = biological target: ELF4 (Homo sapiens, UniProt Q99607 1-663)
# Chain of ELF4 (Q99607 whole entry): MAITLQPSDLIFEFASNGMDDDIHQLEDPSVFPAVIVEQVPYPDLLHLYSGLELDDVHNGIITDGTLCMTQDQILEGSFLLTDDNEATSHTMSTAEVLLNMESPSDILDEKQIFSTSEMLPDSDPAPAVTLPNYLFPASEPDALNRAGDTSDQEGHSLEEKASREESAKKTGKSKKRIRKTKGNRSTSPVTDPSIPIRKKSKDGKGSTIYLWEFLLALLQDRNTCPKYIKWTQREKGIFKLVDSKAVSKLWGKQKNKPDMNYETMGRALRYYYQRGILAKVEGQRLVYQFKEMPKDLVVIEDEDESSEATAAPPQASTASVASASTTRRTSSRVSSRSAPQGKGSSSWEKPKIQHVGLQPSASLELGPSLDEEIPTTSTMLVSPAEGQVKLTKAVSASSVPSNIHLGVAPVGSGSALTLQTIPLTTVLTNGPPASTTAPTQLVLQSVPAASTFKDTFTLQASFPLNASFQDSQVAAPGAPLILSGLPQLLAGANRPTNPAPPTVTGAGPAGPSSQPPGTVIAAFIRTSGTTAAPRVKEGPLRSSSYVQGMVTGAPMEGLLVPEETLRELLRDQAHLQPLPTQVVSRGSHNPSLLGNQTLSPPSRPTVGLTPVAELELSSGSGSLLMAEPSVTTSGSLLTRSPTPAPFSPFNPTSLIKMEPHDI
# Method in brief: as §1
# [4] = biological target: ETV1 (Homo sapiens, UniProt P50549 1-477)
# Chain of ETV1 (P50549 whole entry): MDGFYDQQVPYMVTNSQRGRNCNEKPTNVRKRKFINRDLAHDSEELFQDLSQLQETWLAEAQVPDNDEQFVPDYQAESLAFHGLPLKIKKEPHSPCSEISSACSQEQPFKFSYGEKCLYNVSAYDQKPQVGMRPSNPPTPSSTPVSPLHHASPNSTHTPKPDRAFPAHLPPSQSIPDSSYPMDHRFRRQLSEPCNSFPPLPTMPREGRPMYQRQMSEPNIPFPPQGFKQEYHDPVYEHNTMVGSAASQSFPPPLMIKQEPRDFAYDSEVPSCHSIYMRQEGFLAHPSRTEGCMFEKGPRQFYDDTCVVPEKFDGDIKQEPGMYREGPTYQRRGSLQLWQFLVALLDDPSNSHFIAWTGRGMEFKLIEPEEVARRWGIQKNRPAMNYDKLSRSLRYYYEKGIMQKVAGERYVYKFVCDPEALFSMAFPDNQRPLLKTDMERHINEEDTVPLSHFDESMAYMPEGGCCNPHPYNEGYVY
# Method in brief: as §1
# [5] = biological target: T2, ERF (Homo sapiens, UniProt P50548 1-548)
# T2 sequence: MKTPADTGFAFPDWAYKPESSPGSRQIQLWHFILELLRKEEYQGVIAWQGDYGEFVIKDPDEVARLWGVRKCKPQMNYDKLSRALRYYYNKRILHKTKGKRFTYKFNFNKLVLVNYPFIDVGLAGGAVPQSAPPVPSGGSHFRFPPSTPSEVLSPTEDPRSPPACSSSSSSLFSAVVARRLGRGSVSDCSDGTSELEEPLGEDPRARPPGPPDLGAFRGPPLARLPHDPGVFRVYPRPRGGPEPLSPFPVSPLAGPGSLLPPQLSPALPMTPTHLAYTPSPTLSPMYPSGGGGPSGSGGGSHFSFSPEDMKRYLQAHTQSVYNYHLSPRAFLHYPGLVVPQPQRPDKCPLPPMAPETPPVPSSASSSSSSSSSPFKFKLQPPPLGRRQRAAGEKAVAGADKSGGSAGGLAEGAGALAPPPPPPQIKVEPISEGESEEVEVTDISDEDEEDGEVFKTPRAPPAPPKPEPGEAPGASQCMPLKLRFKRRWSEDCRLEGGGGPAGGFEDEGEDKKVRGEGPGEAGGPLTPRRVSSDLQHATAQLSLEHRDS
# Method in brief: as §1
# [6] = biological target: T3, ETV3L (Homo sapiens, UniProt Q6ZN32 1-361)
# T3 sequence: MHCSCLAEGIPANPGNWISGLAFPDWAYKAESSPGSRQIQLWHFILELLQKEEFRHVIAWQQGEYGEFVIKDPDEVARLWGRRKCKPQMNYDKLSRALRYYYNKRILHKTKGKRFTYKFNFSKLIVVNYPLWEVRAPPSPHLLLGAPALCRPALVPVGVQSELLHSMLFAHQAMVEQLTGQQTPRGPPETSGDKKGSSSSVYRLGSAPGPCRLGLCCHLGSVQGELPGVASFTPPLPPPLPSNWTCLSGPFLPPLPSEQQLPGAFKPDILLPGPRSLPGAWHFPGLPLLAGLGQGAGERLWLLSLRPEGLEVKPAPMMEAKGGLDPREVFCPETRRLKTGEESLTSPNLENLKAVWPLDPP
# Method in brief: as §1
# [7] = biological target: T4, ETS2 (Homo sapiens, UniProt P15036 1-469)
# T4 sequence: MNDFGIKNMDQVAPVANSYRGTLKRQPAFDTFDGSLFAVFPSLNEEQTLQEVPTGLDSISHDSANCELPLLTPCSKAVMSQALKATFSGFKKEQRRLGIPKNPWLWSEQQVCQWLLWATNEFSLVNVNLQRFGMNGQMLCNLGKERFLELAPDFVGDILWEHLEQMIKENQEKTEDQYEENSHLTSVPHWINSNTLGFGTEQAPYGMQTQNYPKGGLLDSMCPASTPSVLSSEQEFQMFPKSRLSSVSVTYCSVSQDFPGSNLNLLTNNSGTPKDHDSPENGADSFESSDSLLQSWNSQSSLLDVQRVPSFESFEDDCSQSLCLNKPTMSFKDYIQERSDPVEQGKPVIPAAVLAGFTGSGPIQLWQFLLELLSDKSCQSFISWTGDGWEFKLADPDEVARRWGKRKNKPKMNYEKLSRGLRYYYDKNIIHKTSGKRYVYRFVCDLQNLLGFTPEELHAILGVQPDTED
# Method in brief: as §1
# [8] = biological target: T5, ELF5 (Homo sapiens, UniProt Q9UKW6-2 1-255)
# T5 sequence: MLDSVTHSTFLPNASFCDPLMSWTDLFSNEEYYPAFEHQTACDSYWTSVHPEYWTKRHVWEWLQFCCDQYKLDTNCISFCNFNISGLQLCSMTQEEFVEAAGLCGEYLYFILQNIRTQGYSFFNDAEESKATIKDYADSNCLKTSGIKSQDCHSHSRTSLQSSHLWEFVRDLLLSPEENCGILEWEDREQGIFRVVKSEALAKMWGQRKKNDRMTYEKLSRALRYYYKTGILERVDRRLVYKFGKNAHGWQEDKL
# Method in brief: as §1
# [9] = biological target: T6, ETV3 (Homo sapiens, UniProt P41162-2 1-143)
# T6 sequence: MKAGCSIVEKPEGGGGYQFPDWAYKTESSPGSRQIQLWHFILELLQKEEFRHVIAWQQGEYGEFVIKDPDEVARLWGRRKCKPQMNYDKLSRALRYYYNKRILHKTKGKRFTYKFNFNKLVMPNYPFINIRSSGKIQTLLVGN
# Method in brief: as §1
# [10] = biological target: ETV6 (Homo sapiens, UniProt P41212 1-452)
# Chain of ETV6 (P41212 whole entry): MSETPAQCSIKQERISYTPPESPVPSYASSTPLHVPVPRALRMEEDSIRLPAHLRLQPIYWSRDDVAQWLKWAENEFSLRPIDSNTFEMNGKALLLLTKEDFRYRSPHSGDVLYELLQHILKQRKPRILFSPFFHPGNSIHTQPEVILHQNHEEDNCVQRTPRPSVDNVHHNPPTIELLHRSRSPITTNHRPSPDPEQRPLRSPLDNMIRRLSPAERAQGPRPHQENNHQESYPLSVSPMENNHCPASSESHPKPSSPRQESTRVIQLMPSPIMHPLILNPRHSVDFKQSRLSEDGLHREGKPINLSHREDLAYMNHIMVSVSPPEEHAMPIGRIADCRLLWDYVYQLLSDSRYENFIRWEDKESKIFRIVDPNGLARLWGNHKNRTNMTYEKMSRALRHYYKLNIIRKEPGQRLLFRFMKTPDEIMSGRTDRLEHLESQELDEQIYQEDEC
# Method in brief: as §1
sequence,measurement,setting,value
TGTAAC,binding signal,[1],"1.23 fold enrichment (6-mer frequency, TF over GST control)"
same,binding signal,[2],"1.24 fold enrichment (6-mer frequency, TF over GST control)"
same,binding signal,[3],"1.2 fold enrichment (6-mer frequency, TF over GST control)"
same,binding signal,[4],"1.28 fold enrichment (6-mer frequency, TF over GST control)"
same,binding signal,[5],"1.23 fold enrichment (6-mer frequency, TF over GST control)"
same,binding signal,[6],"1.15 fold enrichment (6-mer frequency, TF over GST control)"
same,binding signal,[7],"1.32 fold enrichment (6-mer frequency, TF over GST control)"
same,binding signal,[8],"1.21 fold enrichment (6-mer frequency, TF over GST control)"
same,binding signal,[9],"1.24 fold enrichment (6-mer frequency, TF over GST control)"
same,binding signal,[10],"1.2 fold enrichment (6-mer frequency, TF over GST control)"
